GPR151 ag: activators of human GPR151, primary screen, cell-based, PathHunter beta-arrestin, luminescence | G-protein coupled receptor 151 (Homo sapiens), Q8TDV0 | PathHunter beta-arrestin GPR151 cells | activation, % at 11.2 µM | actives 1% (n = 650,000) | AID 1508602, 2020; in the data active = activation above about 4.9%;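 also: 0% = median of compound wells and 100% = cells with positive control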
Target sequence (Q8TDV0 whole entry, looked up): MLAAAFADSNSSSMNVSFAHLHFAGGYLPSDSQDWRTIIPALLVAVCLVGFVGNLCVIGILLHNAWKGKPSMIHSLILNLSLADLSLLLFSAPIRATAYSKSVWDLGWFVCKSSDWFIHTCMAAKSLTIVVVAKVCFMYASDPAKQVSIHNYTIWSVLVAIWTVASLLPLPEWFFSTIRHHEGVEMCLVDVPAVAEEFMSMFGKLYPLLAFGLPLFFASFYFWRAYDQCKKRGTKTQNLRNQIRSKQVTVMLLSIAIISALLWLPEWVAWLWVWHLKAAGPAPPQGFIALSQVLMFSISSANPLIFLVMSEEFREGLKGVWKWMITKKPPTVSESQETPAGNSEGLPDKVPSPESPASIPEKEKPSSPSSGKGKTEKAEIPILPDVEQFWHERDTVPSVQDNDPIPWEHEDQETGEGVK
MITF primary: MITF inhibitors, primary screen, biochemical, AlphaScreen, human; Microphthalmia-associated transcription factor (Homo sapiens), O75030; AlphaScreen MITF homodimerization, bead proximity signal; inhibition, % at 2.6 µM; actives 0.91% (n = 650,000); in the data active = inhibition above about 50%;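 also: 0% = vehicle wells with protein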
FBW7 act: FBW7 E3 ligase activators, primary screen, biochemical, AlphaScreen, human; AID 1259310, 2017; normalized activity (activation), % at 26.1 µM; F-box/WD repeat-containing protein 7 (Homo sapiens), Q969H0; actives 0.13% (n = 650,000); AlphaScreen FBW7–phospho-cyclin E peptide binding, activator screen; in the data active = normalized activity above about 1.9%;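 also: purified mutant Fbw7 with reduced substrate affinity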
TEAD-YAP inh: TEAD-YAP interaction inhibition, primary screen, TEAD-YAP interaction inhibitor project, luminescence, HEK-TIYL cells; TEAD-Gal4/YAP UAS-luciferase luminescence; inhibition, % at 9.12 µM; actives 1.4% (n = 640,000); AID 1259422, 2018; in the data active = inhibition above about 32%;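 also: 0% = median of test compound wells and 100% = reference inhibitor wells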
MITF confirm: MITF inhibitors, retest of hits, confirmation, biochemical, AlphaScreen, triplicate. actives 16% (n = 4,700). shares compounds with MITF primary. inhibition, % at 2.6 µM. AlphaScreen MITF homodimerization, biotin/His-MITF beads. AID 1259372, 2018;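 active = inhibition above a cutoff derived from the DMSO control wells, cut at about 28% in these data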;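 also: 0% = MITF dimer wells with DMSO only; inhibitors lower the bead chemiluminescence by keeping MITF from dimerizing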
AlphaScreen DR: AlphaScreen optical interference compounds, dose response, counter-screen, biochemical, HTS; shares compounds with MITF primary; AlphaScreen optical interference counterscreen, cell-free; IC50, µM; actives 6% (n = 480); call rule not given here
AlphaScreen intf2: AlphaScreen optical interference compounds, counter-screen for MITF inhibitor project, biochemical, triplicate; actives 7.6% (n = 4,700); LysRS AlphaScreen counterscreen, signal interference; inhibition, % at 2.6 µM; shares compounds with MITF primary;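 active = inhibition above a cutoff derived from the DMSO control wells, cut at about 30% in these data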
Active calls of the source: *; / = no result given; ! = repeats disagree. This is a sample that favours compounds with a hit; in the whole collection about 3.4% have one here.

SMILES	GPR151 ag	MITF primary	FBW7 act	TEAD-YAP inh	MITF confirm	AlphaScreen intf2	others
CCOC(=O)C1C2NC(=S)N(c3cccc(Cl)c3)C1(C)Oc1c(OC)cccc12 (configuration not stated)	-1	52*	0	3	34*	15	AlphaScreen DR=>5.1
CC(=O)c1ccc(N2CCN(Cc3ccccc3F)CC2)cc1	1	51*	1	-1	-4	4
CCN1CCN(Cc2cccc(Br)c2)CC1	1	16	0	5	/	/
Cc1ccccc1C=C1C(=O)NC(=S)NC1=O	2	6	0	6	/	/
CCc1ccc(CN2CCN(Cc3ccccc3OC)CC2)cc1	0	72*	0	-3	16	18
Cc1cc(N(C)C)cc(C)[n+]1OC(=O)N(c1ccccc1)c1ccccc1	0	-2	0	64*	/	/
CSc1ccc(CN2CCN(Cc3ccccc3Br)CC2)cc1	0	75*	0	2	12	26
CC(=O)c1ccc(OC(=O)N(C)c2ccccc2)cc1	0	-6	0	-41	/	/
C[C@@H]1O[C@@H](O[C@@H]2C=C3CCC4C(CC[C@]5(C)[C@@H](c6ccc(=O)oc6)CC[C@]45O)[C@@]3(C)CC2)[C@H](O)[C@H](O)[C@H]1O (some centres not stated)	10*	5	0	/	/	/
CN(C)c1ccc(/C=C2/C(=O)NC(=S)N(Cc3ccco3)C2=O)cc1	0	76*	-1	14	/	/
COc1ccccc1N1CCN(C2CCCN(C(=O)Cc3cccnc3)C2)CC1 (configuration not stated)	-1	-3	0	-5	/	/
Cc1ccccc1N1CCN(Cc2ccc([N+](=O)[O-])cc2)CC1	0	0	0	-3	/	/
O=C(O)c1nc(Cl)ccc1Cl	-2	13	0	-1	/	/
O=C(COc1ccccc1)N1CCN(Cc2ccccc2F)CC1	-1	55*	0	-8	7	8
CCN1CCN(Cc2ccccc2OC)CC1	0	-67	0	-3	/	/
COC(=O)C1=C(C(=O)OC)C2c3ccccc3C=CN2C(C(=O)OC)=C1C(=O)OC (configuration not stated)	1	51*	1	3	51*	14
CCSc1nc2ccccc2c(=O)n1-c1cccc(C)c1	0	13	0	4	/	/
CCC(C)N1CCN(Cc2ccccc2Br)CC1 (configuration not stated)	-1	83*	0	9	10	9
N#CC1=C(N)Oc2c(c(=O)oc3ccccc23)C1CCc1ccccc1 (configuration not stated)	0	8	0	3	/	/
Cc1ccc(Nc2cnn(C34CC5CC(CC(C5)C3C(=O)O)C4)c(=O)c2Cl)c(C)c1 (configuration not stated)	1	6	0	2	/	/
CN1CCN(Cc2ccccc2F)CC1	0	52*	0	9	1	1
Cc1ccccc1CN1CCN(c2ccc(F)cc2)CC1	1	10	0	-2	/	/
COc1ccc(CN2CCN(Cc3ccc(C)cc3)CC2)cc1	0	80*	0	6	1	8
O=C1OC(c2cncc(Br)c2)=N/C1=C\c1cc(Br)cs1	-1	-2	0	-10	/	/
CCOc1ccc(NC(=O)CCc2nc(C3=CCN(C)CC3)no2)cc1	-1	83*	-2	2	93*	70*
SMILES	GPR151 ag	MITF primary	FBW7 act	TEAD-YAP inh	MITF confirm	AlphaScreen intf2	others
CCN1CCC(O)(c2ccccc2)C(C(=O)c2ccccc2)C1 (configuration not stated)	-1	9	2.0*	4	/	/
COc1ccc(N2CCN(Cc3ccc(N(C)C)cc3)CC2)cc1	-1	71*	-1	2	/	/
COc1cccc(CN2CCN(Cc3ccc(Br)cc3)CC2)c1	-1	70*	0	-8	4	15
CCC(C)N1CCN(Cc2cc(OC)c(OC)c(OC)c2)CC1 (configuration not stated)	-1	75*	0	-1	3	1
COc1cc(CN2CCN(Cc3ccccc3)CC2)ccc1O	-2	41	0	0	/	/
CCN1CCN(C(=O)Cc2csc3nc(-c4ccc(Cl)cc4)cn23)CC1	0	13	0	0	/	/
O=C1NC(=O)N(Cc2ccco2)C(=O)/C1=C\c1ccco1	-1	31	-1	-3	/	/
O=[N+]([O-])c1cccc(CN2CCN(Cc3ccccc3)CC2)c1	-1	36	0	2	/	/
CN(C)CP(=O)(Nc1ccccc1)N(C)C (configuration not stated)	2	2	0	7	/	/
CCC(C)N1CCN(Cc2ccc(OC)cc2)CC1 (configuration not stated)	-1	69*	0	-1	1	12
O=[N+]([O-])c1cccc(CNCCc2ccc(F)cc2)c1	0	37	0	5	/	/
Fc1ccc(CN2CCN(Cc3ccccc3Cl)CC2)cc1	0	70*	0	-12	11	30*
Fc1ccc(CN2CCN(Cc3ccccc3)CC2)cc1	-1	59*	0	-1	11	28
Cc1ccc(N2C(=O)CC(=O)NC2=O)cc1	-1	83*	0	-1	-3	4
CCC(C)N1CCN(Cc2cc(OC)c(O)c(OC)c2)CC1 (configuration not stated)	-2	68*	0	-10	7	25
C=CCN1C(=O)C2(C(C#N)=C(N)OC(c3ccccc3)=C2C(=O)OCC)c2ccccc21 (configuration not stated)	-1	9	1	3	/	/
CCN1CCN(Cc2cc(I)c(O)c(OC)c2)CC1	2	1	1	-2	/	/
COc1ccccc1CN1CCN(Cc2ccccc2)CC1	0	88*	0	-7	9	11
COc1ccc(CN2CCN(Cc3cccc(Cl)c3)CC2)cc1Br	-1	68*	0	4	39*	2	AlphaScreen DR=>6.1
COc1ccc(CN2CCN(Cc3cccc(Cl)c3)CC2)cc1	1	83*	0	6	19	14
COc1ccc(CCNC2CC3CCC2C3)cc1OC (configuration not stated)	1	36	0	2	/	/
CC(C)(C)c1[nH]nc2c1C(c1cccc(I)c1)C(C#N)=C(N)O2 (configuration not stated)	-1	-8	1	-5	/	/
CN(C)CCN(C)Cc1c[nH]c2ccccc12	0	64*	0	5	-1	5
COc1cccc(CN2CCN(c3ccc(Cl)cc3)CC2)c1O	-2	17	0	12	/	/
C[N+]1(C)[C@@H]2CC[C@H]1CC(OC(=O)C(CO)c1ccccc1)C2 (some centres not stated)	-4	18	0	/	/	/
CCCCn1c(=O)c(C(=O)Nc2cccc(Cl)c2Cl)c(O)c2ccccc21	0	3	0	5	/	/
COCC(C)NC(=O)c1c(COc2ccc(C)cc2)n(Cc2ccccn2)c(C)cc1=O (configuration not stated)	5	6	0	9	/	/
CC(C)N1CCN(Cc2ccc([N+](=O)[O-])cc2)CC1	0	67*	0	-6	5	6

Screens from PubChem.
